Measured values taken from PubChem BioAssay (EPA / NIEHS).
Results filed as inconclusive are left out. Active and inactive are the calls of the source. The calls were made as follows, unless noted: active = hit-call score of the fitted dose curve at least 0.9, where 1 is the maximum; inconclusive = response in the unintended direction; inactive = score below 0.9.

Test: CCTE_Shafer_MEA_dev_per_burst_spike_percent: CCTE's Neural Network Formation Assay for Percent of Spikes in a Burst, Shafer Lab (AID 2284032; active = hit-call score of the fitted dose curve at least 0.9, where 1 is the maximum; inactive = score below 0.9;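 as to AC50: fitted as a decrease in burst spike percentage below DMSO baseline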)
Outline: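 Value is trapezoidal AUC over recordings on days 5, 7, 9 and 12 of the well-mean fraction of spikes falling in single-electrode bursts; rat cortical cultures exposed continuously from plating, treatment renewed DIV 5 and 9, fitted downward against DMSO.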

| Compound | outcome | AC50 |
| --- | --- | --- |
| Nc1nc2ncc(CNc3ccc(C(=O)N[C@@H](CCC(=O)O)C(=O)O)cc3)nc2c(=O)[nH]1 | inactive |  |
| O=P(OC(CCl)CCl)(OC(CCl)CCl)OC(CCl)CCl | inactive |  |
| NC(=O)NO | inactive |  |
| COc1ccc(-n2nc(C(F)F)cc2-c2ccc(S(C)=O)cc2)cc1 (stereo unspecified) | inactive |  |
| CCC(C)(C)C(=O)O[C@H]1C[C@@H](C)C=C2C=C[C@H](C)[C@H](CC[C@@H]3C[C@@H](O)CC(=O)O3)[C@H]21 |  | 2.74 µM (active) |
| Cn1c(=O)c2c(ncn2C)n(C)c1=O | inactive |  |
| CNCc1ccc(NC(=O)c2c[nH]c3c2C(=O)CCC3)cc1 |  | 1.98 µM (active) |
| O=C1CCC(N2C(=O)c3ccccc3C2=O)C(=O)N1 (stereo unspecified) | inactive |  |
| CC[C@H](C)C(=O)O[C@H]1C[C@@H](C)C=C2C=C[C@H](C)[C@H](CC[C@@H]3C[C@@H](O)CC(=O)O3)[C@H]21 |  | 10 µM (active) |
| CC[C@H]1OC(=O)[C@H](C)[C@@H](O[C@H]2C[C@@](C)(OC)[C@@H](O)[C@H](C)O2)[C@H](C)[C@@H](O[C@@H]2O[C@H](C)C[C@H](N(C)C)[C@H]2O)[C@](C)(O)C[C@@H](C)C(=O)[C@H](C)[C@@H](O)[C@]1(C)O | inactive |  |

Test: CCTE_Deisenroth_AIME_384WELL_CTox_Active: Cytotoxicity Assessment (CTOX) in CCTE's 384-well Estrogen Receptor Transactivation Assay with AIME metabolic competence (metabolism positive), Deisenroth Lab (AID 2284037);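 also: chemicals first conditioned 2 h by alginate-bound induced rat liver S9 before cells; activity means signal loss indicating cell death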
Outline: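 Cytotoxicity in VM7Luc4E2 breast cells, 24 hour, measured as protease-substrate fluorescence loss, after 2-hour metabolic conditioning with induced rat hepatic S9 in alginate microspheres. Concentrations 0.002 - 200 uM, 10 points, bidirectional fitting.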

| Compound | outcome | AC50 |
| --- | --- | --- |
| Oc1ccc2c(c1)-c1ccccc1C2 | inactive |  |
| COCCOc1cc2cc(C(=O)NC3CCN(C(C)C)CC3)n(CC(=O)Nc3ccc(Cl)cn3)c2cn1 | inactive |  |
| CC1=CC(=O)CC(C)(C)C1 | inactive |  |
| CCCN(C1CCN(C(=O)C2CCNCC2)CC1)[C@@H]1CCc2ccc(OC)cc2C1 | inactive |  |
| O=C(O)c1cccc(Oc2ccccc2)c1 | inactive |  |
| O=C(O)c1cc(N=Nc2ccc(S(=O)(=O)Nc3ccccn3)cc2)ccc1O |  | 100 µM (active) |
| CC(C)=CCC/C(C)=C\CO | inactive |  |
| CCCCCCc1ccc(O)cc1O |  | 104 µM (active) |
| CCOC(=O)c1ccc(C2CCC(NC[C@H](O)COc3ccc(O)c(NS(C)(=O)=O)c3)CC2)cc1 (stereo partly specified) |  | 100 µM (active) |
| Cn1c(=O)cc(Oc2ccc(F)cc2F)c2cnc(NCC(C)(C)O)nc21 | inactive |  |
| CC(C)CCCCCCCOC(=O)CCCCC(=O)OCCCCCCCC(C)C | inactive |  |
| Nc1ccc(Nc2ccccc2)cc1 | inactive |  |
| CCOCCOCCOCCO | inactive |  |
| O=c1n(CC2CO2)c(=O)n(CC2CO2)c(=O)n1CC1CO1 (stereo unspecified) |  | 136 µM (active) |
| Cc1c(-c2cccnc2)c2ccccc2n1CCCCC(=O)O | inactive |  |
| Cn1c(=O)c2c(ncn2C)n(C)c1=O | inactive |  |
| CNCc1ccc(NC(=O)c2c[nH]c3c2C(=O)CCC3)cc1 | inactive |  |
| CC(=O)OCCC(C)C | inactive |  |
| CC(C)c1cccc(C(C)C)c1N1C(=O)c2ccc(O)cc2C1=O | inactive |  |
| On1ccccc1=S | inactive |  |
| COc1cccc(-c2ccc(/C=C\CN3CCCCCC3)cc2Cl)c1 | inactive |  |
| CCCCCCCCO | inactive |  |
| CCN(C(=O)c1cc(C)cc(OC[C@H](C)Nc2ccncc2)c1)C(C)C | inactive |  |
| COCCOCCOCCOC | inactive |  |
| COc1ccc2sc(C(=O)Nc3nnn[nH]3)c(OC(C)C)c2c1 |  | 45 µM (active) |
| Cc1ccc(O)cc1 | inactive |  |
